Test results as given in the supplement of paper PMC5662767.
Counter-ions that a name gives are not always drawn.

Tested on: Drosophila S2 cl14 SmoIP sensor cells
Test: normalized SmoIP GFP fluorescence (untreated unstimulated = 0%, untreated Hh-stimulated = 100%); higher = more Smo activation sensor fluorescence
Details: compound concentration: 2 uM, 24 h
[1] = stimulation: Hh conditioned medium (+Hh)
[2] = stimulation: mock conditioned medium (-Hh)
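Note: flow cytometry read-out as median GFP intensity of gated cells, compounds added 30 min before Hh-conditioned or mock medium, mock-treated cells serving as unstimulated baseline.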

Structure (SMILES)	normalized SmoIP GFP fluorescence [1]	normalized SmoIP GFP fluorescence [2]
O=S(=O)(c1ccccc1)N(CC(F)(F)F)c1ccc(C(O)(C(F)(F)F)C(F)(F)F)cc1	104%	-1.85%
CC(C)(C#N)c1ccc(N2C(=O)OCc3cnc4ccc(-c5cnc6ccccc6c5)cc4c32)cc1	148%	28.4%
CNC(=O)c1ccccc1Nc1nc(Nc2ccc(N3CCOCC3)cc2OC)ncc1Cl	163%	22.3%
C[C@H]1c2cccc(O)c2C(=O)C2=C(O)[C@]3(O)C(=O)C(C(N)=O)=C(O)[C@@H](N(C)C)[C@@H]3[C@@H](O)[C@@H]21 [doxycycline-hcl]	101%	-1.63%
Cc1ccc(F)c(NC(=O)Nc2ccc(-c3cccc4[nH]nc(N)c34)cc2)c1	115%	0.274%
Cn1c(N2CCCCS2(=O)=O)nc(C(=O)NCc2ccc(F)cc2)c(O)c1=O	99.7%	-2.42%
CCOC(=O)[C@H](CCc1ccccc1)N[C@@H](C)C(=O)N1[C@@H](C(=O)O)C[C@@H]2CCC[C@@H]21 [Ramipril(Altace)]	137%	-16.3%
CC(C)c1cnn2c(NCc3ccccc3)cc(NCCCCCCN)nc12	105%	10.7%
COc1cccc(C=NCCN=Cc2cccc(OC)c2[O-])c1[O-].[Cl-].[Mn+3]	114%	-2.2%
N#C/C(=C(/N)Sc1ccc(N)cc1)c1ccccc1C(F)(F)F	131%	10.2%
CNC[C@H](O)c1cccc(O)c1 [Phenylephrine-hydrochloride]	108%	-14.9%
Cc1nc(NC(=O)N2CCC[C@H]2C(N)=O)sc1-c1ccnc(C(C)(C)C(F)(F)F)c1	102%	-1.23%
O=C(O)CC[C@H]1CC[C@@](c2cc(F)ccc2F)(S(=O)(=O)c2ccc(Cl)cc2)CC1	114%	2.32%
CC(=O)Nc1ccc(NC(=S)NC(=O)c2ccc(C(C)(C)C)cc2)cc1 [tenovin-1]	97%	-4.47%
CN1CCN(c2nc(C3=C(c4c[nH]c5ccccc45)C(=O)NC3=O)c3ccccc3n2)CC1 [sotrastaurin-aeb071]	131%	40.1%
